According to article PMC7862700, “An all-to-all approach to the identification of sequence-specific readers for epigenetic DNA modifications on cytosine”:

How the values were obtained:
Experiment in all cases: DAPPL (digital affinity profiling via proximity ligation, sequencing); 10 mM Tris-HCl pH 7.5, 50 mM NaCl, 1 mM DTT, 4% glycerol, room temperature, 30 min; GST-TFs on glutathione beads, 16-mer random dsDNA library, 0.1% formaldehyde crosslink after washing; high values mean tight binding
Conditions in all cases: protein: recombinant; tags: N-terminal GST; dsDNA, one strand shown
FLI1 = target: T1, FLI1 (Homo sapiens, UniProt Q01543 1-452)
T1 sequence: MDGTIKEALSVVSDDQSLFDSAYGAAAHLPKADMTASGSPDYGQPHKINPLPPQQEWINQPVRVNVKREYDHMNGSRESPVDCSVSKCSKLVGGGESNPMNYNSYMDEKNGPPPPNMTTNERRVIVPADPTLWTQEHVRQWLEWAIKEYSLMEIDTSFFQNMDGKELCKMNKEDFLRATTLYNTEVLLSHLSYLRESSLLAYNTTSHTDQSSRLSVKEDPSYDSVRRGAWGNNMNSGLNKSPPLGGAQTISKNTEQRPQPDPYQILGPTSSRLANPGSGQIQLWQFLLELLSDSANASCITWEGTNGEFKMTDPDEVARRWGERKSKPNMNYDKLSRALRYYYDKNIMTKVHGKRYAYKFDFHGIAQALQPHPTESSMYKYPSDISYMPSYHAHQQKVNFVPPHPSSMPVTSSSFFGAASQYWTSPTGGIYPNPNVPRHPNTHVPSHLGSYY
Summary of the method: (§1)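 Sequencing on an Illumina NextSeq500 followed washing, crosslinking with 0.1% formaldehyde, proximity ligation (BsaI/T4 ligase, 1 h, 37 °C) and PCR amplification of pools that had been incubated for 30 min at room temperature with 200 nmole of a random double-stranded 16-mer DNA library in Tris/NaCl/DTT/glycerol buffer. Each pool held DNA-barcoded human transcription factors, expressed in yeast as GST fusions and captured on glutathione beads, plus a tag-only sample. Binding signal is a hexamer's read frequency for a factor divided by its frequency in the tag-only sample.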

ELK1 = target: T2, ELK1 (Homo sapiens, UniProt P19419 1-428)
T2 sequence: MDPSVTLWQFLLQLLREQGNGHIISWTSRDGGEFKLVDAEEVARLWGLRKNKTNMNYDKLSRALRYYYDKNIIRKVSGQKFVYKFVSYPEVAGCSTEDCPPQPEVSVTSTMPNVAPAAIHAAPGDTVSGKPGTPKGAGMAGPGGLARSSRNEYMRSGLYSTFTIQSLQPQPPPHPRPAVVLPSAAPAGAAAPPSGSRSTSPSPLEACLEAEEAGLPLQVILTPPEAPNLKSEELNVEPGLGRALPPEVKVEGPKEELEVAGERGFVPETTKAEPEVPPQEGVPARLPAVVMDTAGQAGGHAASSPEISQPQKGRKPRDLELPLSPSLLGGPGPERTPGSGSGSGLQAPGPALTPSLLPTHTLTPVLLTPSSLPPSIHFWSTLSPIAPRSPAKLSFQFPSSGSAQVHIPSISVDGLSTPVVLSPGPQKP
Summary of the method: as §1

GABPA = target: T3, GABPA (Homo sapiens, UniProt Q06546 1-454)
T3 sequence: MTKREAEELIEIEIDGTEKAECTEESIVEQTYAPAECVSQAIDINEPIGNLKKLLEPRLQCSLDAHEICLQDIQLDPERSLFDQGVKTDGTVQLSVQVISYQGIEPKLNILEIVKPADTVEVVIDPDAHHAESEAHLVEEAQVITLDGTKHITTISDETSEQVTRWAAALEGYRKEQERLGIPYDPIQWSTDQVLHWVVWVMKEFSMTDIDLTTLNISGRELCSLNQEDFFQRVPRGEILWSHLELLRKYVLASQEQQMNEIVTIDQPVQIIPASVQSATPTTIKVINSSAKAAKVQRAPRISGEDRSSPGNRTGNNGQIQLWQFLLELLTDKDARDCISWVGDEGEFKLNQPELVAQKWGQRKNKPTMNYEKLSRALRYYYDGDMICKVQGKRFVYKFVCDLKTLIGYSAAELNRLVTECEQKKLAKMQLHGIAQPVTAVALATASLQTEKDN
Summary of the method: as §1

ERG = target: T4, ERG (Homo sapiens, UniProt P11308 1-479)
T4 sequence: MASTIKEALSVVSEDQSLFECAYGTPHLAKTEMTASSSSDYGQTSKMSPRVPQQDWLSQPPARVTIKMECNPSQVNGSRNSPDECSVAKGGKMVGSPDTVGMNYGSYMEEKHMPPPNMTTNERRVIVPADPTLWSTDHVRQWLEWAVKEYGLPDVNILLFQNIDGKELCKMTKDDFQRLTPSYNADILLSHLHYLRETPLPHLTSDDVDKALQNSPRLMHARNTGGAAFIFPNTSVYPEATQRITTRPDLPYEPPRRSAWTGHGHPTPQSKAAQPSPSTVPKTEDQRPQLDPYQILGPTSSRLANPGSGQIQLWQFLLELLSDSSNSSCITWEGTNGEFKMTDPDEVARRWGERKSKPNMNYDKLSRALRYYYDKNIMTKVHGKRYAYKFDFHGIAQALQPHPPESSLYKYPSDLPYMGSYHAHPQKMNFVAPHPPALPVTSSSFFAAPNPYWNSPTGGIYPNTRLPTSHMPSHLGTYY
Summary of the method: as §1

ELF1 = ELF1 (Homo sapiens, UniProt P32519 1-619)
Summary of the method: as §1

EHF = target: T5, EHF (Homo sapiens, UniProt Q9NZC4 1-300)
T5 sequence: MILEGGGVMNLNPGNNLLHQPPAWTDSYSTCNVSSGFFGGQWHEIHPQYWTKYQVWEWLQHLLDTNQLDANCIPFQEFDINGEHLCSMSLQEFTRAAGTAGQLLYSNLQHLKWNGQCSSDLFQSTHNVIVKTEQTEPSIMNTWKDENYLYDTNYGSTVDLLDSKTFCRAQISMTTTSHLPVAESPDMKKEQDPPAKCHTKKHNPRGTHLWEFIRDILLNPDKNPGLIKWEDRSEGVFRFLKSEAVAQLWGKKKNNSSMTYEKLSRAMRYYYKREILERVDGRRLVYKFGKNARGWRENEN
Summary of the method: as §1

SPI1 = SPI1 (Homo sapiens, UniProt P17947 1-270)
Summary of the method: as §1

SPIB = SPIB (Homo sapiens, UniProt Q01892 1-262)
Summary of the method: as §1

ELK3 = target: T6, ELK3 (Homo sapiens, UniProt P41970 1-407)
T6 sequence: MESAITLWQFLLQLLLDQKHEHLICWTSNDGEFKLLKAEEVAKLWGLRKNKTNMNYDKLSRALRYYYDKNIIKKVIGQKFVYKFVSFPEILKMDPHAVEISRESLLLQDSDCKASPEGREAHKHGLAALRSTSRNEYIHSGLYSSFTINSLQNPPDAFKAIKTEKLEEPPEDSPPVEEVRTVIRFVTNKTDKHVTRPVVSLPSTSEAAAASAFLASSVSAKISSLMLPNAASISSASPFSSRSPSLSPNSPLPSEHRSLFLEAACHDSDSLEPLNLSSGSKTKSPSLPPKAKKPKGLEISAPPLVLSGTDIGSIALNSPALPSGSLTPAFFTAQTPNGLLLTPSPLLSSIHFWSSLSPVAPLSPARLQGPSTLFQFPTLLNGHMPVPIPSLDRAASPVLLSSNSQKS
Summary of the method: as §1

ELF1, sequence (P32519 whole entry): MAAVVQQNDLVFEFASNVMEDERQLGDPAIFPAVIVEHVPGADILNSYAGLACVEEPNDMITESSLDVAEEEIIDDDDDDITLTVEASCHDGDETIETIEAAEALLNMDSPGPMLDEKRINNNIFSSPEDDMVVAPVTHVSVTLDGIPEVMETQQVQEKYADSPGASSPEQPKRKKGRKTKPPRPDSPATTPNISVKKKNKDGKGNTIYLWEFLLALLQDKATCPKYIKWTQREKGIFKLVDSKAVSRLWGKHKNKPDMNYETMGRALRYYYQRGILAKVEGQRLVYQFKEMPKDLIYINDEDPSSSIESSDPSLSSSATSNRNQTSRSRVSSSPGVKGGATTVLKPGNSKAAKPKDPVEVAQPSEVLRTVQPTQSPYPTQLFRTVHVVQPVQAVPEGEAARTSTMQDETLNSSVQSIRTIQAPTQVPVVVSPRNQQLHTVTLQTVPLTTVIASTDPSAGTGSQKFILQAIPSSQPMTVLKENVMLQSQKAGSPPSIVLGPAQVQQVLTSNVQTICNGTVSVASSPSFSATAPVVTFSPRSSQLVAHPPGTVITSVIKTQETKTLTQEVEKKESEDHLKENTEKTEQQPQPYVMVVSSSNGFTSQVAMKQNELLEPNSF
SPIB, sequence (Q01892 whole entry): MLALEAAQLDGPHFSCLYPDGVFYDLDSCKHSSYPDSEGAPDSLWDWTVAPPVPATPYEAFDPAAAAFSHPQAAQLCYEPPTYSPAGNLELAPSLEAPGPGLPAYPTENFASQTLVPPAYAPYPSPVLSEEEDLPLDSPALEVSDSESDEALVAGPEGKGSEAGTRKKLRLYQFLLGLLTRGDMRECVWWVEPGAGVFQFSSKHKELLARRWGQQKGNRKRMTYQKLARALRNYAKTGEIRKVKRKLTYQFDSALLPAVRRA

ATTCGC
binding signal (FLI1): 1.18 fold enrichment (6-mer frequency, TF over GST control)
binding signal (ELK1): 1.15 fold enrichment (6-mer frequency, TF over GST control)
binding signal (GABPA): 1.25 fold enrichment (6-mer frequency, TF over GST control)
binding signal (ERG): 1.25 fold enrichment (6-mer frequency, TF over GST control)
binding signal (ELF1): 1.15 fold enrichment (6-mer frequency, TF over GST control)
binding signal (EHF): 1.18 fold enrichment (6-mer frequency, TF over GST control)
binding signal (SPI1): 1.21 fold enrichment (6-mer frequency, TF over GST control)
binding signal (SPIB): 1.33 fold enrichment (6-mer frequency, TF over GST control)
binding signal (ELK3): 1.06 fold enrichment (6-mer frequency, TF over GST control)
